Screening results: PubChem, several laboratories
PHOSPHO1 inh – PHOSPHO1 (human) inhibition; Q8TCT1; recombinant PHOSPHO1, absorbance phosphatase assay; inhibition, % at 13.3 µM; hit rate 1.1% among 290,000; in the data active = inhibition above about 60%
Target sequence (Q8TCT1 whole entry, looked up): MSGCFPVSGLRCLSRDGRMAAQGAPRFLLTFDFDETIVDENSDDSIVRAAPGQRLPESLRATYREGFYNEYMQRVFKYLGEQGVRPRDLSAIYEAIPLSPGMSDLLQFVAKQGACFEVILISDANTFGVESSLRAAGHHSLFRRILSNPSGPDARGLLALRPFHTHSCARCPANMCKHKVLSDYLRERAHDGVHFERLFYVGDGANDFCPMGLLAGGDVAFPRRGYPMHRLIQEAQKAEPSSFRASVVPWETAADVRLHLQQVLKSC
CHT inh – inhibitors of human choline transporter CHT. CHT-expressing cells, membrane potential dye, choline response; stronger effect = lower value. Q9GZV3. B-score at 10 µM. hit rate 0.86% among 310,000;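 active = B-score over 3 SD under the library average, and starting fluorescence ratio not unusually high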;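 note: choline stimulus applied at its EC90 after an EC20 pre-addition; B-score computed on integrated fluorescence ratio after choline addition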
HDAC3 inhib – inhibitors of human histone deacetylase 3 | recombinant HDAC3, fluorogenic peptide/trypsin coupled, fluorescence | hit rate 0.15% among 320,000 | inhibition, % at 8.3 µM; in the data active = inhibition above about 26%, passing the limit was not always enough; inconclusive = no clear call, values can overlap the other calls
Target sequence (O15379 whole entry, looked up): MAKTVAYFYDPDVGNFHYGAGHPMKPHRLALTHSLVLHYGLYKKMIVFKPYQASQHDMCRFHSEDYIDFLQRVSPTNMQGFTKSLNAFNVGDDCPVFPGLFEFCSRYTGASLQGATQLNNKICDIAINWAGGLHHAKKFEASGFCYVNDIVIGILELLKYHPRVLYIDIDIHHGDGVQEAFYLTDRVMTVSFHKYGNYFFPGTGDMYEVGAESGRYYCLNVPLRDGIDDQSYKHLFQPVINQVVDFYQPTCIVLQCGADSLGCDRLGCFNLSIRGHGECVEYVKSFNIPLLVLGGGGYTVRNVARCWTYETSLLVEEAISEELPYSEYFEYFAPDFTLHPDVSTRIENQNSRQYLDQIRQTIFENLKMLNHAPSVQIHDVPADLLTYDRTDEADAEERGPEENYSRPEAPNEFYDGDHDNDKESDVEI
TMEM16A inh – inhibitors of mouse TMEM16A calcium-activated chloride channel. AID 588511. hit rate 1.2% among 310,000. normalized B-score (activity score, 25-100; higher = stronger inhibition) at 10 µM. HEK293 TMEM16A/YFP iodide influx fluorescence, ionomycin;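 active = ratio plate-corrected score three or more library SD toward inhibition, starting fluorescence score within five deviations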;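 note: score derived from kinetic fluorescence span divided by baseline fluorescence per well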
CHT PAM – allosterically activates the human high affinity choline transporter | hit rate 0.49% among 310,000 | B-score at 10 µM | CHT-expressing cells, membrane potential dye, choline EC20; stronger effect = higher value; LV-AA mutant CHT in HEK293 cells;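 active = initial fluorescence not abnormally high and integrated response B-score, plate-corrected, over 3 SD above library mean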
ANO1 activ – activators or potentiators of mouse TMEM16A chloride channel; Q8BHY3; HEK293 TMEM16A/YFP-H148Q/I152L, iodide quench fluorescence; stronger effect = lower value; B-score at 10 µM; hit rate 0.3% among 340,000;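 active = fluorescence-ratio B-score plate-corrected deviation score at least 3 library SD below zero, with starting fluorescence score within 5 deviations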;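 note: channel opened by trigger with iodide after compound preincubation; score built on the fluorescence ratio of max minus min over baseline; more negative score means more quench and so TMEM16A activation or potentiation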
Large screens that a line does not name were inactive; ! = not active in a repeat. Only some compounds are listed: those with a hit (about 3.2% of all), similar ones and a draw of the others.

O=S(=O)(NC1CCCCC1N1CCN(c2ccc(F)cc2)CC1)c1ccc(Cl)cc1 (stereo not drawn)	ANO1 activ -34
CCn1c(=O)cc(SCC(=O)N2CCN(c3ccccc3OC)CC2)c2ccccc21	PHOSPHO1 inh 62.6
Cc1noc(C)c1S(=O)(=O)N1CCC(C(=O)NCCN2CCC(C)CC2)CC1	none
O=C(CSc1nccn1-c1cccc(Cl)c1)Nc1ccc2c(c1)OCCO2	PHOSPHO1 inh 74
CC(=O)O[C@H]1C[C@@H]2CC[C@@H]3[C@H](CC[C@@]4(C)[C@H]3C[C@H]([N+]3(C)CCCCC3)[C@@H]4OC(C)=O)[C@@]2(C)C[C@@H]1N1CCCCC1	CHT PAM 6.5 (no result: PHOSPHO1 inh, ANO1 activ)
Cc1ccc2ncnc(NCCC(=O)O)c2c1	none
CCN(CC)CCN(C)c1ccc(N2C(=O)C3CC=CCC3C2=O)cc1[N+](=O)[O-] (stereo not drawn)	none
O=C(Nc1cc(C(F)(F)F)cc(C(F)(F)F)c1)Nc1cnn(-c2ccc([N+](=O)[O-])cc2)c1C(F)(F)F	TMEM16A inh 100
C/C(N)=C(/C#N)C(=O)CSc1nnc(C)n1-c1ccccc1	none
CCn1c(SCc2ccc([N+](=O)[O-])cc2)nnc1C(C)NC(=O)c1ccccc1Br (stereo not drawn)	none
CC(=O)c1sc2nsc(SCCN3CCCC3)c2c1N	none (no result: PHOSPHO1 inh)
CSc1cccc(NC(=O)/C=C/c2cccc(Cl)c2)c1	TMEM16A inh 100
CC(C)c1ccc(CN2CCN(C(=O)CCl)CC2)cc1	PHOSPHO1 inh 62 (no result: CHT inh, HDAC3 inhib, TMEM16A inh, CHT PAM)
Cc1cccc(NC(=O)CCNC(=O)c2ccccc2)c1	none
O=C(Cn1nc(C(F)F)cc1C(F)F)NNC(=S)Nc1ccc(F)cc1	PHOSPHO1 inh 73
Cc1ccc(C(=O)O/N=C(\c2ccccc2)c2ccncc2)cc1	HDAC3 inhib 36.0
c1ccc2[nH]c(-c3ccnc4ccccc34)nc2c1	PHOSPHO1 inh 89.0!
O=C(O)c1ccc(NC2OC[C@@H](O)[C@H](O)[C@H]2O)cc1 (stereo partly drawn)	none (no result: PHOSPHO1 inh)
CC(C)(C)S(=O)(=O)/C(C#N)=N/Nc1ccc(S(N)(=O)=O)cc1	none
CN(C)C(C(=O)Nc1cc(Cl)cc(Cl)c1)c1ccccc1 (stereo not drawn)	none
Cc1cccc2sc(NNC(=O)c3cc(=O)c4ccccc4o3)nc12	none
CCc1ccc(/C=C2\SC(=S)N(CCCC(=O)Nc3ccc(C(=O)O)cc3)C2=O)cc1	TMEM16A inh 100
CCOc1ccc2noc3c2c1C(=O)c1ccccc1-3	PHOSPHO1 inh 62
Cn1c(=O)c(/C=C/c2ccc(F)cc2)nc2ccccc21	ANO1 activ -7 (no result: CHT inh, HDAC3 inhib, TMEM16A inh, CHT PAM)
CCN(CC(=O)Nc1ccc2c(c1)OCCO2)C(=O)/C=C/c1ccc(OC)cc1OC	PHOSPHO1 inh 62.4
CCN(CC)S(=O)(=O)c1cccc(-c2nnc(SCC(=O)c3ccc(Cl)s3)n2C)c1	PHOSPHO1 inh 63.7
CCCCNC(=S)Nc1ccc2nc(N3CCN(CC)CC3)cc(C)c2c1	none (no result: ANO1 activ)
Nn1c(SCC(=O)Nc2ccc3c(c2)OCCO3)nnc1C(F)(F)F	PHOSPHO1 inh 91
C/C(N)=C(/C#N)C(=O)CSc1nncn1-c1ccccc1	PHOSPHO1 inh 68
CCOc1cccc(CNCc2ccncc2)c1	PHOSPHO1 inh 61.5
Cc1nc(NCC2CCCO2)c2nnn(Cc3ccccc3)c2n1 (stereo not drawn)	none
Cc1cc(-c2cc(C(=O)NC3CCCC3)on2)nc(NCC2CC2)n1	none
C[C@@H](C(=O)Nc1nc(-c2ccccn2)cs1)N1C(=O)C2CCCCC2C1=O (stereo partly drawn)	PHOSPHO1 inh 69.6
COc1ccc(NC(=O)c2cnc(SCC(=O)NCCc3ccccc3)n(C)c2=O)cc1	none (no result: PHOSPHO1 inh)
CCc1cc(C(=O)NNC(=S)NCc2ccccc2)cs1	PHOSPHO1 inh 91, HDAC3 inhib inconclusive
CCc1ccc(CNc2ccc3c(c2)ncn3CC)cc1	ANO1 activ -6.9
CN1C(=S)SC(N(O)C(=O)Nc2cccc3ccccc23)C1(C)C (stereo not drawn)	PHOSPHO1 inh 62.6
COc1ccc(C(=O)/C(C#N)=N/Nc2ccc([N+](=O)[O-])cc2)cc1	TMEM16A inh 25
Cc1nc(NC(=O)c2ccc(Cl)cc2)sc1Cc1ccc2c(c1)OCO2	PHOSPHO1 inh 71
O=C(/C=C/c1cccc(C(F)(F)F)c1)Nc1cccc(C(F)(F)F)c1	TMEM16A inh 100, ANO1 activ -7.2
CCOC(=O)CC1(NC(=O)C2CCC(=O)N(Cc3ccccc3OC)C2)CCCCC1 (stereo not drawn)	PHOSPHO1 inh 66
O=C(O)c1cccc(-n2cccc2/C=C2/NC(=O)N(Cc3ccccc3F)C2=O)c1	none
O=C(N/N=C/c1ccccc1)c1ccco1	none
CCOC(=O)C1CCN(S(=O)(=O)c2cccc(-c3cn4cc(Cl)ccc4n3)c2)CC1	PHOSPHO1 inh 97, ANO1 activ -21
CCn1cc(C(=O)O)c(=O)c2cnc(N3CCNCC3)nc21	CHT PAM 11 (no result: ANO1 activ)
CCn1c(=O)c(C(=O)Nc2nc3ccccc3[nH]2)c(O)c2ccccc21	ANO1 activ -7.8
O=c1oc2ccccc2c2c1ncn2CCN1CCOCC1	none
CN(C)C1=NC[C@H](Cc2ccccc2)N1CC1CCCC1	none (no result: PHOSPHO1 inh)
N#CCSc1ccsc1C(=O)Nc1ccc(F)cc1	none
COCCn1c(SCC(=O)Nc2ccc(NC(C)=O)cc2)nc2ccccc2c1=O	none
C/C=C(\C)C(=O)OC1[C@H](OC(C)=O)C2(CO)C(CC1(C)C)C1=CCC3C4(C)CCC(O[C@@H]5O[C@H](C(=O)O)[C@@H](O[C@@H]6O[C@H](CO)[C@@H](O)[C@H](O)[C@H]6O)[C@H](O)[C@H]5O[C@H]5O[C@H](CO)[C@@H](O)[C@H](O)[C@H]5O)[C@](C)(CO)C4CCC3(C)[C@]1(C)C[C@H]2O (stereo partly drawn)	ANO1 activ -16 (no result: PHOSPHO1 inh, CHT inh, HDAC3 inhib, TMEM16A inh, CHT PAM)
Cc1cccc(NC(=O)[C@@H]2CCCN2C(=O)OC(C)(C)C)c1C	none
COc1ccc(/C=N/Nc2cc(N3CCCC3)nc(N3CCCC3)n2)cc1	ANO1 activ -19
CC(=O)c1c(C)oc2ccc(NS(=O)(=O)c3ccc(O)c(C(=O)O)c3)cc12	none
Cc1ccc(/C([O-])=C(/C(=S)NCc2ccco2)[n+]2ccccc2)cc1	PHOSPHO1 inh 99.7 (no result: ANO1 activ)
CCOC(=O)COn1c(-c2cccc(Cl)c2)nc2ccc([N+](=O)[O-])cc21	PHOSPHO1 inh 64.7
